Results on 1 molecule are retold here after PubChem BioAssay (NCATS).

Experiment [1] can be described thus: Cellular Toxicity (caspase-3) Hek293 (AID 664).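 Note: cells exposed to compound for 16 h at 37 °C before readout.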 The following applies: HEK293 caspase-3 activation, DMSO = 0%, 100 µM tamoxifen = 100%; series mostly up to 92.2 µM. The procedure, abridged: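 Luminescent Caspase-Glo 3/7 readout (aminoluciferin release) in HEK293 cells after 16 h compound treatment, 37 °C. Normalization: DMSO = basal, 100 uM tamoxifen = 100% stimulation. Concentration-response fitted with standard Hill equation for AC50.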

Experiment [2] in a line: Cellular Toxicity (caspase-3) N2a (AID 665).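 Note: compound exposure lasted 16 h at 37 °C before readout.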 The following applies: N2a cells, luminescence, normalized: DMSO 0%, 10 µM staurosporine 100%; series mostly up to 92.2 µM. The procedure, abridged: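 Luminescent Caspase-Glo 3/7 readout in N2a mouse neuroblastoma cells after 16 h compound exposure at 37 °C. Signal scaled to DMSO (basal) and 10 uM staurosporine (100%). Concentration-response fitted with Hill equation for AC50.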

A short description of experiment [3]: Cellular Toxicity (caspase-3) NIH 3T3 (AID 666). The following applies: NIH 3T3 caspase-3 activation, apoptosis/toxicity, 0% DMSO, 100% is 100 µM tamoxifen; series mostly up to 92.2 µM. The procedure, abridged: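 NIH 3T3, 1000 cells/well, 5 hr settle then 16 hr compound at 37°C; Caspase-Glo 3/7, 20 min RT, luminescence. DMSO = basal, 100 uM tamoxifen = 100%. Hill-equation AC50, qHTS.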

Experiment [4] is described as follows: Cellular Toxicity (caspase-3) Renal Proximal Tubule (AID 667).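 Note: cells exposed to compound for 16 hours at 37 °C before detection.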 The following applies: renal proximal tubule cells, primary cells freshly taken from rat, solvent-only wells 0%, staurosporine 100%; series mostly up to 91.7 µM. The procedure, abridged: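 In qHTS format, rat primary proximal tubule cells seeded at 1000 per well are exposed to compounds for 16 hours at 37 °C. An increase in Caspase-Glo 3/7 luminescence indicates caspase activation.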

In experiment [5] the target is Cytochrome P450 3A4 (Homo sapiens) (UniProt P08684). Kind of experiment: qHTS Assay for Inhibitors and Substrates of Cytochrome P450 3A4 (AID 884). Note: potency is the fitted concentration of half-maximal effect; nearly all actives have a fitted effect of over 50% in size. The following applies: recombinant CYP3A4, Luciferin-PPXE luminescence; series mostly up to 57.1 µM. The procedure, abridged: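 Luminescent readout of luciferin produced by CYP3A4 (20 nM) dealkylation of Luciferin-PPXE, 25 uM (its KM). NADPH-driven reaction ran 60 min at RT after 10 min compound preincubation; data scaled to 57 uM ketoconazole as 100% inhibition.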
Cytochrome P450 3A4 (Homo sapiens), sequence (P08684 whole entry, looked up): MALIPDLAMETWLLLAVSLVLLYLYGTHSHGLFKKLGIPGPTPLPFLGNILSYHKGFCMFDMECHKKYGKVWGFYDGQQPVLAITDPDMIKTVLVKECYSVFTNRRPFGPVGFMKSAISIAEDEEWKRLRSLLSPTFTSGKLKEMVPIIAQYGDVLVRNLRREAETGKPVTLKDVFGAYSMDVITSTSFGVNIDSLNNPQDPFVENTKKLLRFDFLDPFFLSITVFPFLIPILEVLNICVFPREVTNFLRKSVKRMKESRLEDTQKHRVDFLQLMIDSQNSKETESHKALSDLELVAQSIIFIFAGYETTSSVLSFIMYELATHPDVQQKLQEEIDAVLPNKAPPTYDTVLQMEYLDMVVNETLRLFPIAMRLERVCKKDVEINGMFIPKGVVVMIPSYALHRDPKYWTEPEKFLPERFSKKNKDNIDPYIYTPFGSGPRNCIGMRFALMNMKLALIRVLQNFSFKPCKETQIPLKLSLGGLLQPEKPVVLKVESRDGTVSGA
In general terms: Quantitative high-throughput screening tests each substance at several concentrations.

For experiment [6] the target is unchanged. Kind of experiment: qHTS Assay for Activators of Cytochrome P450 3A4 (AID 885). Note: nearly all actives have a fitted effect of over 65% in size. The following applies: recombinant CYP3A4, Luciferin-PPXE luminescence, 60 min; series mostly up to 57.1 µM. The procedure, abridged: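 Using 20nM recombinant human CYP3A4 in potassium phosphate (200mM), substrate Luciferin-PPXE at 25uM, luminescent luciferin detection followed a 60-min RT NADPH reaction; data scaled to 57 uM ketoconazole.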

A short description of experiment [7]: Cell Viability - LYMP2-001 (AID 921). Note: nearly all actives have a fitted effect of over 70% in size. The following applies: LYMP2-001 lymphoblastoid cell viability; series mostly up to 92.2 µM. The procedure, abridged: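 qHTS, 1536-well; lymphoblastoid cells, 24 hr compound, 37 C; ATP by CellTiter-Glo, 30 min RT; luminescence; Hill-fit AC50.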
A short description of experiment [8]: MultiTox-Fluor Cytotoxicity Assay - LYMP1-001 - Dead Cells (AID 946). The following applies: LYMP1-001 lymphoblastoid cells, dead-cell protease fluorescence; series mostly up to 92.2 µM. The procedure, abridged: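 In this qHTS, 15 uM tetraoctylammonium bromide defined 100% and DMSO defined basal activity. Lymphoblastoid cells (LYMP1-001, 2500 per well) received compound for 16 hr at 37 C before a fluorogenic dead-cell substrate readout at 485/520 nm.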

The nature of experiment [9]: MultiTox-Fluor Cytotoxicity Assay - LYMP1-001 - Live Cells (AID 947). The following applies: LYMP1-001 lymphoblastoid cells, live-cell protease fluorescence viability; series mostly up to 92.2 µM.
A short description of experiment [10]: Cell Viability - LYMP1-002 - Assay at 16 hr (AID 948). The following applies: LYMP1-002 lymphoblastoid cell viability; series mostly up to 92.2 µM. The procedure, abridged:
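Acute cytotoxicity is scored as a concentration-dependent fall in intracellular ATP in a human lymphoblastoid line (LYMP1-002) after 16 hr compound exposure at 37 C, measured by luciferase luminescence.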

A short description of experiment [11]: MultiTox-Fluor Cytotoxicity Assay - LYMP1-002 - Live Cells (AID 955). The following applies: LYMP1-002 lymphoblastoid live-cell protease fluorescence viability; series mostly up to 46.1 µM. The procedure, abridged: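 LYMP1-002 lymphoblastoid cells; 2500 cells/well; 16 hr compound exposure, 37 C; MultiTox-Fluor reagent 60 min RT; live-cell fluorescence Ex/Em=405/510; qHTS concentration-response, Hill-equation AC50; tetraoctylammonium bromide positive control.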

Experiment [12] in a line: MultiTox-Fluor Cytotoxicity Assay - LYMP1-002 - Dead Cells (AID 960). Note: nearly all actives have a fitted effect of over 60% in size. The following applies: LYMP1-002 lymphoblastoid cells, dead-cell protease fluorescence; series mostly up to 46.1 µM. The procedure, abridged:
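Readout: fluorescence at 485/520 from cell-impermeant bis-AAF-R110 cleaved by proteases leaking from damaged cells. LYMP1-002 lymphoblastoid line, 16 hr compound treatment at 37 C, concentration-response in qHTS format; Hill-equation AC50 values.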

The nature of experiment [13]: MultiTox-Fluor Cytotoxicity Assay - LYMP1-003 - Dead Cells (AID 961). Note: nearly all actives have a fitted effect of over 70% in size. The following applies: LYMP1-003 lymphoblastoid cells, dead-cell protease fluorescence; series mostly up to 92.2 µM. The procedure, abridged:
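Acute toxicity is scored as increased dead-cell protease activity in human lymphoblastoid LYMP1-003 cells after 16 h compound exposure in complete culture medium. Activity is normalized to DMSO basal and 15 uM tetraoctylammonium bromide as full response.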

A short description of experiment [14]: MultiTox-Fluor Cytotoxicity Assay - LYMP1-003 - Live Cells (AID 962).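 Note: cytotoxic hits lower the live-cell protease signal.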 The following applies: LYMP1-003 lymphoblastoid cells, MultiTox-Fluor live-cell protease fluorescence; series mostly up to 92.2 µM. The procedure, abridged: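 Readout: live-cell fluorescence (Ex/Em=405/510) from GF-AFC cleavage after 60 min MultiTox-Fluor reagent at room temperature. Lymphoblastoid LYMP1-003 cells, 16 hr compound treatment, 37 C. Concentration-response fitted to standard Hill equation for AC50.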

The nature of experiment [15]: Cell Viability - LYMP1-003 - Assay at 24 hr (AID 963). The following applies: LYMP1-003 lymphoblastoid cell viability; series mostly up to 92.2 µM. The procedure, abridged: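 CellTiter-Glo luminescence (intracellular ATP) read after 24 hr, 37 C compound exposure of 2500 LYMP1-003 human lymphoblastoid cells/well in complete medium; qHTS concentration series; AC50 via standard Hill equation.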

Experiment [16] is described as follows: Cell Viability - LYMP1-003 - Assay at 40 hr (AID 964). Note: nearly all actives have a fitted effect of over 60% in size. The following applies: LYMP1-003 lymphoblastoid viability; series mostly up to 92.2 µM. The procedure, abridged: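 LYMP1-003 lymphoblastoid cells, 2500/well; 5 hr preincubation, 40 hr compound exposure, 37 C; CellTiter-Glo 30 min RT; luminescence; Hill-fit AC50. Positive control tetraoctylammonium bromide.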

Experiment [17] can be described thus: Cell Viability - LYMP2-003 (AID 965).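 Note: cells exposed to compounds for 24 h before reading; nearly all actives have a fitted effect of over 50% in size.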 The following applies: LYMP2-003 lymphoblastoid cell viability; series mostly up to 92.2 µM. The procedure, abridged:
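Acute cytotoxicity is scored as a concentration-dependent drop in intracellular ATP, measured by luciferase luminescence in human lymphoblastoid cells treated for 24 hours at 37 C. AC50 values derive from Hill-equation modelling.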

A short description of experiment [18]: Cell Viability - LYMP2-004 (AID 966). Note: nearly all actives have a fitted effect of over 65% in size. The following applies: LYMP2-004 lymphoblastoid cell viability, qHTS; series mostly up to 92.2 µM. The procedure, abridged: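 Luminescent ATP read-out (CellTiter-Glo, 30 min RT) after 24 hr compound exposure at 37 C; 2500 lymphoblastoid cells/well, complete medium. Decrease in ATP = cytotoxicity; AC50 from standard Hill model.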

Experiment [19] in a line: Cell Viability - LYMP2-005 (AID 967). The following applies: LYMP2-005 lymphoblastoid cell viability; series mostly up to 92.2 µM. The procedure, abridged:
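qHTS viability screen in LYMP2-005 cells: 24 h at 37 C with compound, ATP luminescence via CellTiter-Glo, AC50 from Hill curves.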

The nature of experiment [20]: Cell Viability - LYMP2-009 (AID 968). Note: nearly all actives have a fitted effect of over 55% in size. The following applies: LYMP2-009 lymphoblastoid cell viability; series mostly up to 92.2 µM.
A short description of experiment [21]: Cell Viability - LYMP2-011 (AID 969).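 Note: cells exposed to compound for 24 hours; nearly all actives have a fitted effect of over 60% in size.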 The following applies: LYMP2-011 lymphoblastoid cells viability; series mostly up to 92.2 µM. The procedure, abridged:
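Luminescent ATP read-out (CellTiter-Glo, 30 min RT) after 24 hr compound exposure at 37 C in human lymphoblastoid cells, 2500 cells/well. Decreasing ATP indicates cytotoxicity; AC50 from standard Hill fit.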

The nature of experiment [22]: Cell Viability - LYMP2-013 (AID 970). Note: nearly all actives have a fitted effect of over 55% in size. The following applies: LYMP2-013 lymphoblastoid cells viability; series mostly up to 92.2 µM. The procedure, abridged: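 CellTiter-Glo luminescence (cellular ATP) read after 30 min at RT. Cells: human lymphoblastoid line, 2500/well, 24 hr compound exposure at 37 C. Tetraoctylammonium bromide positive control; AC50 via standard Hill fit of qHTS titrations.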

Experiment [23] can be described thus: Cell Viability - LYMP2-015 (AID 971). Note: nearly all actives have a fitted effect of over 55% in size. The following applies: LYMP2-015 lymphoblastoid cell viability; series mostly up to 92.2 µM. The procedure, abridged: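 qHTS cytotoxicity: 2500 cells/well, 5 hr 37 C, compound 24 hr 37 C, CellTiter-Glo 30 min RT, luminescence. Loss of ATP = toxicity; AC50 via standard Hill fit.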

Unmarked numbers belong to inactive results. Records with an inconclusive call do not appear. Active and inactive are the calls of the source. Calls come from the whole dose curve; as a rule, active = well fitted curve in the direction sought with a large enough effect; inconclusive = small, poorly fitted or top-dose-only effect, or another doubt; inactive = no such curve, though single readings can be large; an effect the other way counts as inactive or inconclusive.

Regarding `CC(C)(c1cc(Br)c(O)c(Br)c1)c1cc(Br)c(O)c(Br)c1`, the outcome in experiment [1], in experiment [2], in experiment [3], in experiment [4], in [7] and in [8] was inactive. The molecule was classed as inactive in [9], in experiment [10], in experiment [11], in experiment [12], in experiment [13] and in experiment [14]. For the same molecule, the molecule was called inactive in experiment [15], in [16], in [17], in experiment [18], in experiment [19] and in [20]. The call in [21], in experiment [22] and in experiment [23] was inactive. Further, the Potency in experiment [5] is 15.8 µM (active). The Potency entry in experiment [6] is “inactive”.
